# In PubChem BioAssay (NCATS):
# Several values for one entry are separate records, joined by “and”; a condition that tells them apart may be missing. Equal values may be shown once. Unmarked numbers belong to inactive results. Results filed as inconclusive are left out. A call without a number means that no potency is given here. Activity calls are given as the source filed them. Unless noted, calls come from the whole dose curve; as a rule, active = well fitted curve in the direction sought with a large enough effect; inconclusive = small, poorly fitted or top-dose-only effect, or another doubt; inactive = no such curve, though single readings can be large; an effect the other way counts as inactive or inconclusive.
# Legend:
# [1] = biological target: Guanine nucleotide-binding protein G(i) subunit alpha-1 (Homo sapiens) (UniProt P63096); test: qHTS Assay for Inhibitors of RGS12 GoLoco Motif Activity (Green Fluorophore) (AID 879); note: potency is the fitted concentration of half-maximal effect
# Procedure, shortened: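 A drop in FITC polarization marked displacement of the FITC-tagged RGS12 GoLoco peptide (10 nM) from Gαi1 (50 nM). Compounds were incubated 10 min at room temperature in Tris pH 7.5 buffer containing 150 mM NaCl, 0.1 mM GDP and 0.05% NP40; unlabeled peptide titration served as control.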
# [2] = biological target: Cytochrome P450 2D6 (Homo sapiens) (UniProt P10635); test: qHTS Assay for Inhibitors and Substrates of Cytochrome P450 2D6 (AID 891); note: nearly all actives have a fitted effect of over 60% in size; note: potency is the fitted concentration of half-maximal effect
# Procedure, shortened: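 Luminescent read-out of luciferin formed by 5 nM human CYP2D6 demethylating 30 uM Luciferin-ME EGE (Km level) over 60 min at room temperature after NADPH regeneration addition. Data normalized to full inhibition by 1.43 uM quinidine.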
# [3] = biological target: 3',5'-cyclic-AMP phosphodiesterase 4B (Homo sapiens) (UniProt Q07343); test: qHTS Assay for Inhibitors of PDE-IV (AID 607; active = well fitted activation curve with a large enough effect in the main read-out, with a control signal flat, not every such curve was filed as active; note: potency is the fitted concentration of half-maximal effect)
# Procedure, shortened: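 Live HEK293 cells with a modified cyclic nucleotide-gated (CNG) channel report intracellular cAMP via membrane-potential dye fluorescence (ex 535/em 590 nm). Endogenous PDE-IV was targeted. Compounds were tested at up to 22.9 uM final; RO 20-1724 100 uM served as control.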
# [4] = biological target: Cytochrome P450 3A4 (Homo sapiens) (UniProt P08684); test: qHTS Assay for Activators of Cytochrome P450 3A4 (AID 885); note: nearly all actives have a fitted effect of over 65% in size
# Procedure, shortened: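 Using 20nM recombinant human CYP3A4 in potassium phosphate (200mM), substrate Luciferin-PPXE at 25uM, luminescent luciferin detection followed a 60-min RT NADPH reaction; data scaled to 57 uM ketoconazole.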
# [5] = biological target: Cytochrome P450 2C9 (Homo sapiens) (UniProt P11712); test: qHTS Assay for Inhibitors and Substrates of Cytochrome P450 2C9 (AID 883); note: nearly all actives have a fitted effect of over 60% in size; note: potency is the fitted concentration of half-maximal effect
# Procedure, shortened: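 Inhibition of CYP2C9 is scored as loss of luminescence, with 57uM sulphaphenazole defining 100% inhibition. Substrate Luciferin-H is used at 100uM, equal to its KM; enzyme at 10nM in 25mM KPO4, 60 min at 37C with NADPH regeneration.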
# [6] = biological target: Cytochrome P450 3A4 (Homo sapiens) (UniProt P08684); test: qHTS Assay for Inhibitors and Substrates of Cytochrome P450 3A4 (AID 884); note: nearly all actives have a fitted effect of over 50% in size; note: potency is the fitted concentration of half-maximal effect
# Procedure, shortened: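 Luminescent readout of luciferin produced by CYP3A4 (20 nM) dealkylation of Luciferin-PPXE, 25 uM (its KM). NADPH-driven reaction ran 60 min at RT after 10 min compound preincubation; data scaled to 57 uM ketoconazole as 100% inhibition.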
# [7] = biological target: Cytochrome P450 2C19 (Homo sapiens) (UniProt P33261); test: qHTS Assay for Inhibitors and Substrates of Cytochrome P450 2C19 (AID 899); note: nearly all actives have a fitted effect of over 60% in size; note: potency is the fitted concentration of half-maximal effect
# Procedure, shortened: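 5nM enzyme + 10uM Luciferin-H EGE (=KM), 50mM KPO4; cpd pin-transferred, 10 min 37C; NADPH regen, 60 min 37C; stopped w/ luciferin detection reagent, 20 min; luminescence. Normalized to 57uM ketoconazole (AC100).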
# [8] = Cellular Toxicity (caspase-3) HepG2 (AID 654);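 note: cells exposed to compound for 16 hours before reading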
# Procedure, shortened: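 Caspase 3/7 activation is measured as a luminescence increase (aminoluciferin substrate) after 16 h compound exposure of human hepatocarcinoma HepG2 cells. AC50 values are Hill fits, scaled between DMSO baseline and 100 uM tamoxifen stimulation.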
# [9] = Cellular Toxicity (caspase-3) Jurkat (AID 655);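 note: cells exposed to compound for 16 h at 37 °C before reading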
# Procedure, shortened: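 qHTS in human Jurkat T-cell leukemia line: 16 hr compound treatment at 37 °C, caspase-3/7 activity measured by Caspase-Glo luminescence. AC50 derived from Hill equation.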
# [10] = Cellular Toxicity (caspase-3) HUV-EC-C (AID 656)
# Procedure, shortened: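 Concentration-dependent caspase 3/7 induction was assessed in HUV-EC-C cells exposed for 16 hours. Data scaled between DMSO and tamoxifen (100 uM) controls.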
# [11] = Cellular Toxicity (caspase-3) SHSY5Y (AID 657);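 note: cells exposed to compound for 16 hours at 37 °C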
# Procedure, shortened: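 Readout: caspase-cleaved peptide-aminoluciferin substrate driving luciferase light in SH-SY5Y neuroblastoma cells after 16 h treatment. Response normalized to DMSO and 10 uM staurosporine controls.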
# [12] = Cellular Toxicity (caspase-3) BJ (AID 658); conditions: Potency: caspase-3 activation
# Procedure, shortened: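 Caspase-Glo 3/7 luminescence, read 1 hr after reagent at room temperature, in normal BJ fibroblasts exposed 16 hours at 37 °C. AC50 values from Hill-equation concentration-response, scaled between DMSO basal and 10 uM staurosporine as 100%.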
# [13] = Cellular Toxicity (caspase-3) MRC-5 (AID 659); conditions: Potency: caspase-3 activation
# Procedure, shortened: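 Luminescent Caspase-Glo 3/7 read-out (1 h, room temperature) after a 16 h, 37 °C compound exposure of MRC-5 lung fibroblasts at 1500 cells/well. Concentration-response AC50 from Hill equation; 0% DMSO, 100% 10 uM staurosporine.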
# [14] = Cellular Toxicity (caspase-3) Mesangial (AID 660);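 note: combined caspase 3 and 7 activity read by Caspase-Glo luminescence; cells exposed to compound for 16 h before the caspase read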
# Procedure, shortened: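 Caspase 3/7 activation measured by Caspase-Glo 3/7 luminescence (20 min, room temperature) following 16 h exposure of mesangial cells (1000/well); AC50 from Hill-equation fit, normalized to DMSO and 100 uM tamoxifen.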
# [15] = Cellular Toxicity (caspase-3) SK-N-SH (AID 661); conditions: SK-N-SH caspase-3 activation, qHTS; caspase-3 activation: at 91.7 µM (top of the series), DMSO as zero, staurosporine as full
# Procedure, shortened: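 Caspase 3/7 activation was read by luminogenic substrate cleavage after 16 hour treatment of SK-N-SH cells. Signal was scaled between DMSO and 10 uM staurosporine, and concentration-response data were fitted with the Hill equation for AC50.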
# [16] = Cellular Toxicity (caspase-3) Hek293 (AID 664);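 note: cells exposed to compound for 16 h at 37 °C before readout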
# Procedure, shortened: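 Concentration-response qHTS: caspase 3/7 activation measured by luminescent aminoluciferin substrate cleavage after 16 h compound exposure of Hek 293 cells. AC50 from Hill equation, with DMSO as basal and 100 uM tamoxifen as 100%.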
# [17] = Cellular Toxicity (caspase-3) N2a (AID 665);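 note: compound exposure lasted 16 h at 37 °C before readout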
# Procedure, shortened: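 Caspase-3/7 activation measured as luminescence from Caspase-Glo reagent (1 h, room temperature) after 16 h compound exposure of mouse N2a cells. AC50 values from Hill-equation concentration-response, scaled between DMSO and 10 uM staurosporine.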
# [18] = Cellular Toxicity (caspase-3) Renal Proximal Tubule (AID 667); conditions: renal proximal tubule cells; at 91.7 µM (top of the series) unless noted;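 note: cells exposed to compound for 16 hours at 37 °C before detection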
# Procedure, shortened: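 Caspase-Glo 3/7 read-out, rat primary kidney proximal tubule cells. Compound exposure 16 h, 37 °C; detection after 1 h at RT. Activity scaled to DMSO and 10 uM staurosporine.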
# Guanine nucleotide-binding protein G(i) subunit alpha-1 (Homo sapiens), sequence (P63096 whole entry, looked up): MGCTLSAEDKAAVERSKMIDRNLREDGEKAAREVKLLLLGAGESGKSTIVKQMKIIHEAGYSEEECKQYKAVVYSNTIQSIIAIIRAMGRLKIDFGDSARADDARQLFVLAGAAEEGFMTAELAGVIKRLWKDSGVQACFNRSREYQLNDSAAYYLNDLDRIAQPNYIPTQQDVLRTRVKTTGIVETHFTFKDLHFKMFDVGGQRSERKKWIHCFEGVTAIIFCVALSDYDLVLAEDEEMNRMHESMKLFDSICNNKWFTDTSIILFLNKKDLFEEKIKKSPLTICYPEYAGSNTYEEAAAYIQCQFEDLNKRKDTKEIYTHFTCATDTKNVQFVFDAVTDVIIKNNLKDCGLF
# 3',5'-cyclic-AMP phosphodiesterase 4B (Homo sapiens), sequence (Q07343 whole entry, looked up): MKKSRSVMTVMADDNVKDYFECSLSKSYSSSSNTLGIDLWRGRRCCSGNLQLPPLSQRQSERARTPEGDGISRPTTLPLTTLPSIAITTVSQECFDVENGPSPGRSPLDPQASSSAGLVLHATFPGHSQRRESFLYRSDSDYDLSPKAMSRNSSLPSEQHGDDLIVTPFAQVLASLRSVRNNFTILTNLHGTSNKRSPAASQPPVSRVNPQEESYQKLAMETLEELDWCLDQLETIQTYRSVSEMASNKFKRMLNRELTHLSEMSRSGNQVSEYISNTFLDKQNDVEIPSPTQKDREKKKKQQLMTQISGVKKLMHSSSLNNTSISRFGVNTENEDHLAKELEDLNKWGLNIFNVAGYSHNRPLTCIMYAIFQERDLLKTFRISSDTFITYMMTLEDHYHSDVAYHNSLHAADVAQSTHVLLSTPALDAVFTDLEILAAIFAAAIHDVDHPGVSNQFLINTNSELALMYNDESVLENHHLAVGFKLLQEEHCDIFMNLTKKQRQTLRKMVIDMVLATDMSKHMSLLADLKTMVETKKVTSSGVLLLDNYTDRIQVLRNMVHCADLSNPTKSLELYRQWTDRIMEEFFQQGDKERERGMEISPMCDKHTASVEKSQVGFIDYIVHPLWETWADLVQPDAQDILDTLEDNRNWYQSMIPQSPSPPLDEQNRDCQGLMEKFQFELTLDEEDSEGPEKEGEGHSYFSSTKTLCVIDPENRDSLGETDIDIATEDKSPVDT
# Cytochrome P450 3A4 (Homo sapiens), sequence (P08684 whole entry, looked up): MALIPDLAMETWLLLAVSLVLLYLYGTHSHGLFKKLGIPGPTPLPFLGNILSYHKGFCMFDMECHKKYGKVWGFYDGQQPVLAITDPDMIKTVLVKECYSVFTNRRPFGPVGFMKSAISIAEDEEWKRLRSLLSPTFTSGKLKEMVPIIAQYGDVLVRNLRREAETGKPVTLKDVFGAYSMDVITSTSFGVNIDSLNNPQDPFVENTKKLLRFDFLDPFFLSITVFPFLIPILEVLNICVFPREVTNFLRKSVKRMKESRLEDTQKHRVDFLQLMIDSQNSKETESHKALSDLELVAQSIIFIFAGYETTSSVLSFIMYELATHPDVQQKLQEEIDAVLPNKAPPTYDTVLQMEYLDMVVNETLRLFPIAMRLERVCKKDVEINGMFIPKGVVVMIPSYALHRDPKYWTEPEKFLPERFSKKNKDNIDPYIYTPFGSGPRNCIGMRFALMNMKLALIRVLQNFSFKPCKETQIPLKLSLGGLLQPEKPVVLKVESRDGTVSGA
# Cytochrome P450 2C19 (Homo sapiens), sequence (P33261 whole entry, looked up): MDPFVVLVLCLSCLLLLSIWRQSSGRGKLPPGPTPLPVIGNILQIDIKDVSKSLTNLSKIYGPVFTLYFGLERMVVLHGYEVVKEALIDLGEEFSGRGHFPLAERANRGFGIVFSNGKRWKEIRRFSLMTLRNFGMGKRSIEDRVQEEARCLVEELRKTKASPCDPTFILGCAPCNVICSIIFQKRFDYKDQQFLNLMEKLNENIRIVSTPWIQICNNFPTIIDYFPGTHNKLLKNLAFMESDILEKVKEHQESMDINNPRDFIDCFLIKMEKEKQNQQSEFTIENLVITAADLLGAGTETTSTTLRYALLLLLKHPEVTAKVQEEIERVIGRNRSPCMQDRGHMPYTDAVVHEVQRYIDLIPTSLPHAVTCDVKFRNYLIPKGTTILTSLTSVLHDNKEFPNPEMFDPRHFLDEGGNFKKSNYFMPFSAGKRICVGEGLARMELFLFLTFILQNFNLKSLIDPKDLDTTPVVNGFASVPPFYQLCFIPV
# Cytochrome P450 2D6 (Homo sapiens), sequence (P10635 whole entry, looked up): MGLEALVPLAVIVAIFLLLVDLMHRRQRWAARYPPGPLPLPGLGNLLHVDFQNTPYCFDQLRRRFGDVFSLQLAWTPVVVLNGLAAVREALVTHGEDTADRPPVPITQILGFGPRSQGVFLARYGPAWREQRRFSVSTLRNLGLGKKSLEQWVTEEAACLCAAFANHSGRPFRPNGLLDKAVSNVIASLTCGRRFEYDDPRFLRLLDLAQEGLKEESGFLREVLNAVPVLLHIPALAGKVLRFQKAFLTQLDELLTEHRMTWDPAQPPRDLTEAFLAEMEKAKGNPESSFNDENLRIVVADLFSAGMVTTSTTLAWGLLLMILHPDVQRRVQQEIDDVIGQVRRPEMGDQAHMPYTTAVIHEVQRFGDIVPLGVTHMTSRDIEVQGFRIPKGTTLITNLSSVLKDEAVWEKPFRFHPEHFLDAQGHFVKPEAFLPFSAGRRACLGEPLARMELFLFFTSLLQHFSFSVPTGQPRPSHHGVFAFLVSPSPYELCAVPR
# Cytochrome P450 2C9 (Homo sapiens), sequence (P11712 whole entry, looked up): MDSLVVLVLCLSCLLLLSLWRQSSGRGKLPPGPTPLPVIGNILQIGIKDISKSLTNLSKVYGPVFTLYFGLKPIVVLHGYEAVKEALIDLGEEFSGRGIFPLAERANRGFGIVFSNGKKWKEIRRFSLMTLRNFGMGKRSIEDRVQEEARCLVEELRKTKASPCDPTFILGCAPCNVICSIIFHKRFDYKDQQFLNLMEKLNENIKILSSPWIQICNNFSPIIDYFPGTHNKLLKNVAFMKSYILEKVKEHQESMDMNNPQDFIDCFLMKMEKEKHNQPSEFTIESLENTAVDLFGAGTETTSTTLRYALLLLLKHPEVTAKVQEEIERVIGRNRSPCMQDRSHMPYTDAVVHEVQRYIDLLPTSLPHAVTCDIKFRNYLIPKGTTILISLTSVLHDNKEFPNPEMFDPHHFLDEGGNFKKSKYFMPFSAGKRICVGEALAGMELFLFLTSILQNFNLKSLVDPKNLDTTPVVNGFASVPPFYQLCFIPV
smiles,measurement,setting,value
C[N+](C)(C)CC#CCN1CCCC1=O,Potency,[1],inactive
same,Potency,[2],3.98 µM (active)
C[N+]1(C)CCN(c2ccccc2)CC1,Potency,[3],inactive
same,Potency,[1],inactive
same,outcome,[4],inactive
NC(=O)COc1c(F)cc(SCCNS(=O)(=O)c2ccccc2)cc1F,Potency,[3],inactive
same,Potency,[1],inactive
same,outcome,[4],inactive
CCCn1c(=O)c2[nH]c(C3CCCC3)nc2n(CCCOC(=O)c2ccc(S(=O)(=O)F)cc2)c1=O,Potency,[3],1.26 µM (active)
same,Potency,[1],inactive
same,outcome,[4],inactive
CN(N=O)c1ccc(O)c(O)c1,Potency,[3],inactive
same,Potency,[5],inactive
same,Potency,[6],inactive
same,Potency,[2],inactive
same,Potency,[7],inactive
C=CCC1(C(C)CCC)C(=O)N=C(S)NC1=O (stereo not given),Potency,[6],12.6 µM (active)
same,outcome,[4],inactive
Cc1cc(C)cc(C(=O)OC2C[C@H]3CC[C@@H](C2)N3C)c1 (stereo not given in full),Potency,[2],0.251 µM (active)
CC(C)(C)c1cc(C=C(C#N)C#N)cc(C(C)(C)C)c1O,Potency,[1],inactive
same,Potency,[5],0.0316 µM (active)
same,Potency,[6],3.16 µM (active)
same,outcome,[4],inactive
Cc1[nH]c2ccc(O)cc2c1CCN,Potency,[3],inactive
same,Potency,[1],inactive
same,outcome,[4],inactive
same,Potency,[7],7.94 µM (active)
Clc1ccc(Cl)cc1,Potency,[6],inactive
O=[N+]([O-])c1ccc2nc(N3CCNCC3)ccc2c1,Potency,[3],inactive
same,Potency,[1],inactive
same,outcome,[4],inactive
same,Potency,[7],inactive
COc1ccc2c(c1)c(CCN1CCOCC1)c(C)n2C(=O)c1cccc(Cl)c1Cl,Potency,[6],3.16 µM (active)
same,outcome,[4],inactive
CC(C)Nc1ccc(Nc2ccccc2)cc1,outcome,[8],inactive
same,Potency,[9],inactive
same,outcome,[10],inactive
same,outcome,[11],inactive
same,Potency,[12],inactive
same,Potency,[13],inactive
same,outcome,[14],inactive
same,Potency,[15],inactive
same,outcome,[16],inactive
same,outcome,[17],inactive
same,caspase-3 activation,[18],"11.6% [at 91.7 µM, primary cells freshly taken from rat, solvent-only wells 0%, staurosporine 100%]"
same,outcome,[4],inactive
CCC1(C)CC(=O)NC(=O)C1,Potency,[3],inactive
same,Potency,[7],inactive
CC1OC1P(=O)(O)O (stereo not given),Potency,[6],inactive
NC(=O)CI,Potency,[3],inactive
same,Potency,[1],inactive
same,outcome,[4],inactive
CCC(=O)O[C@@](Cc1ccccc1)(c1ccccc1)[C@@H](C)CN(C)C,Potency,[6],5.01 µM (active)
same,outcome,[4],inactive
same,Potency,[2],7.94 µM (active)
NC(Cc1ccc(N(CCCl)CCCl)cc1)C(=O)O (stereo not given),outcome,[4],inactive
Clc1cc(I)cc(Cl)c1NC1=NCCN1,Potency,[3],inactive
same,Potency,[1],inactive
same,Potency,[2],3.98 µM (active)
CN1C2CCC1CC(OC(c1ccccc1)c1ccccc1N)C2 (stereo not given),Potency,[6],inactive
O=c1ccc2[nH]cc(C3=CCNCC3)c2[nH]1,Potency,[3],inactive
same,Potency,[2],2.51 µM (active)
same,Potency,[7],0.126 µM (active)
CP(=O)(O)C1=CCNCC1,Potency,[3],inactive
same,Potency,[1],inactive
same,outcome,[4],inactive
O=C(O)c1cc[c]([Hg][Cl])cc1,Potency,[1],25.1 µM (active)
[N-]=[N+]=CC(=O)OCC(N)C(=O)O (stereo not given),Potency,[6],inactive
O=C1C=C2C=C[C@@H]3C[C@@]2(O1)[C@H]1CCCCN31,Potency,[6],inactive
COc1ccc(OC)c(C(O)C(C)N)c1 (stereo not given),Potency,[6],inactive
COc1ccc2c(c1)/C(=C/c1cnc[nH]1)C(=O)N2,Potency,[1],inactive
same,Potency,[6],0.794 µM (active)
same,outcome,[4],inactive
C[C@@H](CO)NC(=O)[C@@H]1C=C2c3cccc4[nH]cc(c34)C[C@H]2N(C)C1,outcome,[4],inactive
C=CCN1CC[C@]23c4c5ccc(O)c4O[C@H]2/C(=N/NC(=O)c2ccccc2)CC[C@@]3(O)[C@H]1C5,outcome,[4],inactive
CCCN(CCC)[C@H]1CCc2c(F)ccc(O)c2C1,Potency,[3],inactive
same,Potency,[1],inactive
same,Potency,[2],631 nM (active) and 1.58 µM (active)
N[C@@H](Cn1oc(=O)[nH]c1=O)C(=O)O,Potency,[1],inactive
same,outcome,[4],inactive
